According to PubChem BioAssay (NCATS):
Where “and” joins values, the source holds several entries; their conditions need not be identical. Equal values may be shown once. Values without a mark were called inactive. Calls of active or inactive are those of the source.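 The calls were made as follows: active = compounds whose dose series gives a full or clear partial fitted curve of increased nuclear translocation; inconclusive = weak partial curve or effect only at the top dose; inactive = no dose-dependent translocation response.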

target: Glucocorticoid receptor (Homo sapiens) (UniProt P04150); test: GR-GFP Redistribution (AID 450); conditions: U2OS GR-GFP nuclear translocation, laser cytometry, 2 h
From the text: NIH Molecular Libraries Screening Centers Network [MLSCN]
NIH Chemical Genomics Center [NCGC]
The glucocorticoid receptor (GR) Redistribution assay (BioImage) enables the visualization of GR cytoplasmic to nuclear translocation by the use of a GR-GFP fusion. GR is normally cytosolic, however ligands such as dexamethasone, cause nuclear translocation where the protein binds to response elements and interacts with various co-factors to modulate transcription. Because both functional agonists and antagonists can induce nuclear translocation, this assay can detect ligands regardless of their effects on gene expression. GR-GFP expressing U20S cells were used here. Dexamethasone was the positive control for translocation and data normalization. Detection of nuclear translocation was performed in 1536-well plates using the Acumen laser scanning plate cytometer (TTP LabTech). Validation of this assay and a detailed protocol have been described.
NCGC Assay Protocol Summary:
GR-GFP U2OS cells were maintained in DMEM with Glutamax and high glucose, 1% v/v penicillin-streptomycin, and 0.5 mg/mL Geneticin. For cell culture, 10% […] fetal bovine serum (FBS) was used (Invitrogen #26140-079). For cell plating 10% dextran, charcoal-stripped FBS (Hyclone SH30068.03) was used. U2OS cells were trypsin treated, suspended in medium, and passed through a 40 um basket filter. The cells were seeded at 600 cells/5 uL/well into clear-bottom black sided 1536-well plates and incubated for approximately 20 hrs, 37degC, 5%, CO2 in a tissue culture incubator. Twenty-three nL of compound was delivered by pin tool and the plates were incubated as above for 2 hrs. The compounds were tested as a 7-point titration ranging from 46 uM to 0.6 nM. The cells were fixed using the Kalypsys Washer/Dispenser station. The fixing protocol involved aspiration of the cell media, addition of 6 uL/well of PBS, aspiration of PBS, addition of 5uL/well of 100% methanol, aspiration of methanol, and addition of 3 uL/well PBS with 1.5 uM propidium iodide (PI). The plates were read by the Acumen Explorer using a 1 x 8 um scan of the whole well area. PI fluorescence triggered the collection of PI and GFP signals. A nuclei population was defined by a 10 to 100 um width and depth filter that eliminated small and large fluorescent particles. Two subpopulations of nuclei were then defined by peak intensity of GFP fluorescence to obtain translocated and untranslocated objects. The number of translocated objects was used for data normalization.
Keywords: NIH Roadmap, MLSCN, MLI, MLSMR, sOGT, qHTS, NCGC
Potency is read from the fitted curve at half-maximal effect.

Glucocorticoid receptor (Homo sapiens), sequence (P04150 whole entry, looked up): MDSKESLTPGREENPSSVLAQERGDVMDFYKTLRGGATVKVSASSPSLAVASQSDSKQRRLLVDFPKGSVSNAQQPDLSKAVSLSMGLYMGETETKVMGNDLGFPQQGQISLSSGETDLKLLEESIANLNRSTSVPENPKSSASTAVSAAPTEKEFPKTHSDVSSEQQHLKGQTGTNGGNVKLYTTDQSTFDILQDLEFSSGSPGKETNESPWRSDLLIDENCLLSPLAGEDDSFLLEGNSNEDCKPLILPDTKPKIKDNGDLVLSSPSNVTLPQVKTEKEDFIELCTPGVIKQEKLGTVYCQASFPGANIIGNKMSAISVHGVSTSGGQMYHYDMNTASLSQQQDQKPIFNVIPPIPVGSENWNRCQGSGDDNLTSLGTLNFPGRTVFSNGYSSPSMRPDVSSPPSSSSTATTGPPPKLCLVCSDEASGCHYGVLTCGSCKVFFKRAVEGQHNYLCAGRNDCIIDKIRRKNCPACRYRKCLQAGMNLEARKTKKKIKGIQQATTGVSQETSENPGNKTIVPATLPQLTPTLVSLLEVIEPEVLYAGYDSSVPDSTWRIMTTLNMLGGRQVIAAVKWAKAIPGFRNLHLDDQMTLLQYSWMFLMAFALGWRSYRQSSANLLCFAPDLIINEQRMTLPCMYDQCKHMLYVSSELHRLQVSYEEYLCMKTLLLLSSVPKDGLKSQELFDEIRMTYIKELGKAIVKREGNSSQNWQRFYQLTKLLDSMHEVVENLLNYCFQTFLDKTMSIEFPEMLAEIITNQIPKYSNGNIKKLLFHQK

| Compound | Potency |
| --- | --- |
| O=c1[nH]oc2c1CCNC2 | > 46 µM and > 20.6 µM |
| Cc1ncsc1CCCl | > 46 µM |
| C=CCN1C[C@H](C)N([C@H](c2ccc(C(=O)N(CC)CC)cc2)c2cccc(OC)c2)C[C@H]1C | > 46 µM |
| CCC1(CC)C(=O)C=CNC1=O | > 20.6 µM |
| COc1c2c(cc3c1OCO3)CCN(C)C2 | > 20.6 µM |
| C#C[C@]1(O)CC[C@H]2[C@@H]3CCC4=CC(=O)CC[C@]4(C)[C@H]3CC[C@@]21C | 0.338 µM (active) |
| CC(NC(C)(C)C)C(=O)c1cccc(Cl)c1 (centres undefined) | > 20.6 µM |
| C[N+]1(C)[C@@H]2CC(OC(=O)[C@H](CO)c3ccccc3)C[C@H]1[C@@H]1O[C@@H]12 (some centres undefined) | > 20.6 µM |
| O=C(CCCN1CCC2(CC1)C(=O)NCN2c1ccccc1)c1ccc(F)cc1 | > 46 µM and > 20.6 µM |
| O=P1(N(CCCl)CCCl)NCCCO1 (centres undefined) | > 46 µM |
| CNC(C)(C)Cc1ccccc1 | > 20.6 µM |
| NCCc1ccc(O)cc1 | > 46 µM |
| COc1ccc2c(c1)C13CCCC[C@@H]1C(C2)N(C)CC3 (some centres undefined) | > 20.6 µM |
| CCCCC/C=C\C/C=C\C/C=C\C/C=C\CCCC(=O)NCC(=O)O | > 46 µM |
